CRFR2-BP ag: agonists of human CRF-binding protein/CRF-R2 receptor complex; HEK293 CRF-R2/CRF-BP, calcium dye fluorescence (FLIPR); percent of saturating CRF peptide response; activation, % at 13.2 µM; actives 0.46% (n = 350,000);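 active means activation of at least 50%, plus an integration ratio under a set limit after plate pattern correction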
MPTP block: inhibitors of mitochondrial permeability transition pore. inhibition, % at 10 µM. isolated mouse mitochondria, Ca2+ swelling absorbance, 30 min. AID 602449. actives 1.4% (n = 360,000);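 active means inhibition of 50% or more, scaled per plate between neutral and stimulator controls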
TMEM16A inh: inhibitors of mouse TMEM16A calcium-activated chloride channel | Q8BHY3 | HEK293 TMEM16A/YFP iodide influx fluorescence, ionomycin | normalized B-score (activity score, 25-100; higher = stronger inhibition) at 10 µM | actives 1.2% (n = 310,000);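 active means ratio plate-corrected score three or more library SD toward inhibition, starting fluorescence score within five deviations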;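 further: score derived from kinetic fluorescence span divided by baseline fluorescence per well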
CRFBP-R2 block: CRF-BP/CRF-R2 complex antagonism | HEK293 CRF-R2/CRF-BP, CRF-induced calcium fluorescence | inhibition, % at 11.8 µM | actives 0.59% (n = 350,000) | AID 588475;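 active means inhibition of the ligand-induced calcium signal above about 50% at the single tested concentration, limit read from the data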
NR3A LBD binder: NR3A (human) ligand-binding domain modulation; Tm shift relative to glycine control, % at 25 µM; actives 2.5% (n = 340,000); NR3A LBD differential scanning fluorimetry, Tm shift; 0% = protein alone, 100% = glycine-bound protein; AID 1259313;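 active means melting temperature shift of at least 10% of the positive control shift, at one fixed dose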
TMEM16A act: activates or potentiates the mouse TMEM16A chloride channel. AID 623877. HEK293 TMEM16A/YFP-H148Q/I152L, iodide quench fluorescence; stronger effect = lower value. B-score at 10 µM. Q8BHY3. actives 0.3% (n = 340,000);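 active means fluorescence-ratio B-score plate-corrected deviation score at least 3 library SD below zero, with starting fluorescence score within 5 deviations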;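 further: channel opened by trigger with iodide after compound preincubation; score built on the fluorescence ratio of max minus min over baseline; more negative score means more quench and so TMEM16A activation or potentiation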
TMEM16A reconf: re-confirmation of mouse TMEM16A chloride channel inhibitors; HEK293 TMEM16A/YFP-H148Q, iodide quench fluorescence; ionomycin added to raise cell calcium; actives 39% (n = 2,300); AID 652189; shares compounds with TMEM16A inh; inhibition, % at 10 µM;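 active means mean duplicate percent inhibition, scaled so buffer wells are 0 and the reference blocker 100, over three buffer SD above buffer mean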
TMEM16A Ca cntr: counter-screen for TMEM16A inhibitors: effect on calcium mobilization; actives 2% (n = 2,300); TMEM16A/YFP HEK293, Fluo4 calcium mobilization; shares compounds with TMEM16A inh; calcium response (% of ionomycin), % at 10 µM; AID 652231;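 active means duplicate-averaged calcium signal over 20% of the ionomycin maximum, relative to buffer baseline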;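 further: each well's signal is peak minus trough fluorescence divided by its pre-addition baseline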
YFP-HEK293 quench: parental YFP-HEK293 iodide quench counter-screen activity; 2,300 tested, under 10 active; shares compounds with TMEM16A inh; ionomycin; YFP ratio F(max-min)/F0 at 10 µM;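 active means yellow fluorescent protein signal ratio exceeding the buffer control mean by over 5 SD of those controls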;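 further: ratio is mean of duplicate wells from kinetic YFP trace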
ClC-1 rat inh: rat ClC-1 inhibition, TMEM16A specificity screen | shares compounds with TMEM16A inh | CHO ClC-1-YFP, iodide influx fluorescence quench; iodide control reads 0, buffer control 100 | ratio percent, % at 10 µM | 2,300 tested, under 10 active;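 active means duplicate-mean ratio percent above the mean of iodide-only control wells, which defines zero, plus 5 of their SD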;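 further: higher percent means stronger block of ClC-1 iodide influx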
MPTP counter: mitochondrial membrane potential, counter-screen; shares compounds with MPTP block; isolated mitochondria, Rhodamine 123 fluorescence; inhibition, % at 10 µM; actives 78% (n = 5,000); AID 624504; in the data active means inhibition above about 22%
Each line names hits and unclear results; the compound was inactive in the other large screens (follow-up assays come after a bar, where shown). Hits are enriched below; roughly 5.1% of the tested compounds scored in any of these assays.

COC(=O)c1cc(CSc2nc3ccccc3[nH]2)oc1C	MPTP block 82, TMEM16A inh 25 | TMEM16A reconf 22% | TMEM16A Ca cntr inactive | YFP-HEK293 quench inactive | ClC-1 rat inh inactive | MPTP counter 40
Cc1ccc(NC(=O)C2(C)CCN2C(=O)Cc2ccc(C(C)(C)C)cc2)cc1C (configuration not stated)	none (no result: CRFR2-BP ag, TMEM16A inh, CRFBP-R2 block, NR3A LBD binder, TMEM16A act)
Cn1cccc1C1C=C(c2ccc(C(C)(C)C)cc2)Nc2ncnn21 (configuration not stated)	MPTP block 82, TMEM16A inh 100 | TMEM16A reconf 50% | TMEM16A Ca cntr inactive | YFP-HEK293 quench inactive | ClC-1 rat inh inactive | MPTP counter 69
Cc1nn(C2CCS(=O)(=O)C2)c(C)c1CN(C)C(=O)c1ccc(F)cc1 (configuration not stated)	none (no result: TMEM16A inh, NR3A LBD binder, TMEM16A act)
CCOC(=O)C1=C(CSc2nc(-c3ccccc3)ccc2C#N)OC(N)=C(C#N)C1c1ccccc1 (configuration not stated)	none | TMEM16A reconf inactive | TMEM16A Ca cntr inactive | YFP-HEK293 quench inactive | ClC-1 rat inh inactive
CCCCNC(=S)Nc1ccc(C(F)(F)F)cc1	MPTP block 102, TMEM16A inh 100 | TMEM16A reconf 40% | TMEM16A Ca cntr inactive | YFP-HEK293 quench inactive | ClC-1 rat inh inactive | MPTP counter 82
CCCS(=O)(=O)NC(=O)C1(C)CCCN(C(=O)CCc2cccs2)C1 (configuration not stated)	none (no result: CRFR2-BP ag, TMEM16A inh, CRFBP-R2 block, NR3A LBD binder, TMEM16A act)
Cc1cccc(NC(=O)CSc2nnc(C)c(C)n2)c1	none
COc1ccc(-c2cn(Cc3cccc(OC)c3)nn2)cc1	none
CC1=C([N+](=O)[O-])C(c2ccccc2)C2=C(N1)c1ccccc1C2=O (configuration not stated)	MPTP block 88, TMEM16A inh 25 | TMEM16A reconf 38% | TMEM16A Ca cntr inactive | YFP-HEK293 quench inactive | ClC-1 rat inh inactive | MPTP counter 65

From PubChem BioAssay
